Shown are actives, neighbours in structure and some others; about 1.5% of the full set was active somewhere.
sEH inh: soluble epoxide hydrolase (human) inhibition | recombinant human sEH enzymatic activity assay | inhibition, % at 2 µM | hit rate 0.34% among 91,000 | P34913; in the data active = inhibition above about 80%
Target sequence (P34913 whole entry, looked up): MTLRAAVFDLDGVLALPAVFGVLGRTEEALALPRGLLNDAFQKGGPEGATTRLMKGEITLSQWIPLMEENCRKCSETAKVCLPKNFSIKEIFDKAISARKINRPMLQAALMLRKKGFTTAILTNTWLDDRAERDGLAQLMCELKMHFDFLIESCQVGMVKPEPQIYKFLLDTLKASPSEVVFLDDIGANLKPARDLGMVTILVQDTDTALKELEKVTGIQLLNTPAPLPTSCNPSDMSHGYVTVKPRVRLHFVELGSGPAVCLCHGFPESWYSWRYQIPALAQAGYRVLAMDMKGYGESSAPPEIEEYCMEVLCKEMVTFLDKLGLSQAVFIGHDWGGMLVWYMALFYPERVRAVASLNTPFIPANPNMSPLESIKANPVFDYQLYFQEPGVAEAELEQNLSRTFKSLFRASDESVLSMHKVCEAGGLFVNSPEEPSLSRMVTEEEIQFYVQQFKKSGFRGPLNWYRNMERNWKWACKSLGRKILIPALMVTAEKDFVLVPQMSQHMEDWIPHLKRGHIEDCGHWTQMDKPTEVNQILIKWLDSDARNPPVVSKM
PLAP act: human PLAP activation. activation fold at 20 µM. hit rate 1.2% among 96,000. AID 696. P05187. purified PLAP enzyme, luminescent substrate read-out; hits give high values; in the data active = activation fold above about 2
sEH activator: soluble epoxide hydrolase (human) activation. activation, % at 2 µM. P34913. purified human sEH enzymatic activity, activator screen. hit rate 0.04% among 91,000; in the data active = activation above about 37%
BAP1 block: inhibitors of human BAP1 deubiquitinase | recombinant BAP1, Ub-AMC hydrolysis fluorescence kinetic; hits give low values | calls only at 20 µM | hit rate 0.48% among 72,000 | AID 436;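 active = activity remaining at or below 50% of control, provided the compound also passes the data quality filters; inactive = the rest, including low values that fail the filters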
BAP1 inh conf: confirmation of human BAP1 enzyme inhibitors | AID 753 | shares compounds with BAP1 block | purified BAP1, Ub-ethyl ester hydrolysis, HPLC; hits give low values | hit rate 8% among 310 | % of control activity, % at 20 µM;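 active = percent of control activity at or below 60%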
Large screens that a line does not name were inactive (follow-up assays come after a bar, where shown).

COc1cccc(C(=O)Nc2c3c(nn2-c2ccccc2)CSC3)c1OC	none (no result: sEH inh, PLAP act, sEH activator)
O=[N+]([O-])c1ccc(N2CCOCC2)cc1NCCc1ccccc1	none (no result: sEH inh, PLAP act, sEH activator)
COC(=O)c1ccc(OC(=O)c2ccc(OC)c(OC)c2)c(OC)c1	sEH activator 38
Cc1cccc(N2C(=O)c3ccc([N+](=O)[O-])cc3C2=O)c1	none (no result: sEH inh, PLAP act, sEH activator)
O=C(CSc1nnc(-c2c[nH]c3ccccc23)o1)N1c2ccccc2CCc2ccccc21	BAP1 block active | BAP1 inh conf inactive
CCN(CC)c1cc(-n2nc(-c3ccccc3)cc2-c2ccccc2)ncn1	none (no result: sEH inh, PLAP act, sEH activator)
Cc1cccc(-n2c(=O)[nH]c3c(C(N)=O)nc(-c4ccccc4Cl)nc32)c1	BAP1 block active (no result: sEH inh, sEH activator) | BAP1 inh conf inactive
O=C(C1CCN(CCCc2ccccc2)CC1)N1CCCCC1	none (no result: BAP1 block)
Cc1ccc2cc(CN(Cc3ccc4c(c3)OCO4)Cc3nnnn3Cc3ccco3)c(=O)[nH]c2c1C	BAP1 block active | BAP1 inh conf inactive
N#C/C(=C\c1cn[nH]c1-c1ccccc1)C(=O)NC1CCCCCC1	none (no result: BAP1 block)
COc1cccc(-c2csc(N3CCN(C(=S)Nc4ccccc4)CC3)n2)c1	none (no result: BAP1 block)
CCOc1ccc(NC(=O)c2sc3c(c2N)C(c2ccc(Cl)cc2)C2=C(CCCC2=O)N3)cc1 (stereo unspecified)	none (no result: sEH inh, PLAP act, sEH activator)
CC1CCc2nc(NC(=O)c3ccc(S(=O)(=O)N4CCOCC4)cc3)sc2C1 (stereo unspecified)	none (no result: sEH inh, PLAP act, sEH activator)
CC(=O)OCC1OC(n2cc(Br)c(=O)[nH]c2=O)C(OC(C)=O)C1OC(C)=O (stereo unspecified)	none (no result: sEH inh, PLAP act, sEH activator)
CCCCNC(=O)c1cc2c(-c3ccc(Cl)cc3)nn(C)c2s1	BAP1 block active | BAP1 inh conf inactive
COc1ccccc1NC(=O)Nc1c(C)n(C)n(-c2ccccc2)c1=O	BAP1 block active | BAP1 inh conf inactive
CN(C)c1ccc(-c2nn3c(-c4ccc(Cl)cc4Cl)nnc3s2)cc1	BAP1 block active (no result: sEH inh, sEH activator) | BAP1 inh conf inactive
Cc1ccc2cc(CN(Cc3ccccc3)Cc3nnnn3C3CCCC3)c(=O)[nH]c2c1	BAP1 block active | BAP1 inh conf inactive
Cc1sc(NC(=O)CSc2nnc(-c3ccccc3)o2)c(C#N)c1C	BAP1 block active | BAP1 inh conf 37.2
Cc1cc(C)cc(OCc2nnc(SCC(=O)N3CCN(c4ccccc4)CC3)o2)c1	BAP1 block active | BAP1 inh conf inactive
Cc1ccc(NC(=O)NC2CCN(S(=O)(=O)c3ccc(F)cc3)CC2)cc1	sEH inh 85 (no result: PLAP act, BAP1 block)
O=[N+]([O-])c1ccc(-c2nc3ccccc3c3nc4ccccc4n23)cc1	none (no result: sEH inh, PLAP act, sEH activator)
CCCCCC1CCC(c2ccc(C#N)c(Cl)n2)CC1 (stereo unspecified)	none (no result: sEH inh, PLAP act, sEH activator)
O=C(NNc1ccccn1)C(=O)NNS(=O)(=O)c1ccc(Cl)cc1	PLAP act 2.4 (no result: BAP1 block)
c1ccc(-c2nnc3sc(-c4ccncc4)nn23)cc1	none
CC(C)c1nc(SCC(=O)Nc2ccc3c(c2)OCCO3)c2c(=O)n(C)c(=O)n(C)c2n1	none
CCn1c(Cc2c(C)[nH]c3ccccc23)n[nH]c1=S	none
O=C(CSc1nc2c(c(=O)n1-c1ccc(Cl)cc1)SCC2)Nc1ccc2c(c1)OCCO2	BAP1 block active (no result: sEH inh, sEH activator) | BAP1 inh conf 49.3
COC(=O)CSc1nc2ccc(NC(=O)CSc3nnnn3Cc3ccccc3)cc2s1	BAP1 block active | BAP1 inh conf inactive
NC1=CC(=O)c2cccc3cccc1c23	BAP1 block active | BAP1 inh conf inactive
Cc1cccc(C2(c3cccc(C)c3)CC2C(=O)NCc2ccccc2)c1 (stereo unspecified)	none (no result: sEH inh, PLAP act, sEH activator)
CCC(=O)N1CCc2cc(S(=O)(=O)NC(C(=O)NCc3ccc(C)cc3)C(C)C)ccc21 (stereo unspecified)	BAP1 block active (no result: sEH inh, sEH activator) | BAP1 inh conf inactive
COc1ccc(S(=O)(=O)NC2CCS(=O)(=O)C2)cc1 (stereo unspecified)	none (no result: sEH inh, PLAP act, sEH activator)
CC(C)c1nc(SCC(=O)Nc2cccc(C(F)(F)F)c2)c2c(=O)n(C)c(=O)n(C)c2n1	BAP1 block active (no result: PLAP act) | BAP1 inh conf inactive
Cc1ccc(NC(=O)CN(C)Cc2nc3ccccc3c(=O)[nH]2)c(Br)c1	PLAP act 2.2 (no result: BAP1 block)
COc1ccccc1OCc1ccc(C(=O)n2nc(C)c(Cl)c2C)o1	BAP1 block active | BAP1 inh conf inactive
Cc1nnc(SCC(=O)Nc2nc(-c3ccccc3)cs2)n1N	none
Cc1ccc(C)c2[nH]c(=O)c(CN(Cc3ccco3)S(=O)(=O)c3ccc4c(c3)OCCO4)cc12	none
COc1cccc(C2C(C#N)=C(N)OC3=C2C(=O)CC(c2ccco2)C3)c1OCc1ccc(F)cc1 (stereo unspecified)	BAP1 block active (no result: sEH inh, sEH activator) | BAP1 inh conf inactive
CN(C(=O)CSc1nnc(Nc2ccccc2)s1)c1c(N)n(Cc2ccccc2)c(=O)[nH]c1=O	PLAP act 2.1 (no result: BAP1 block)
COc1ccc2cc(CN(Cc3ccco3)Cc3nnnn3C3CCCCC3)c(=O)[nH]c2c1	none
